Assay results: PubChem BioAssay AID1159580 (chemical genetic matrix, 2015)
The whole screen tested about 5,500 compounds, of which about 2,000 (36%) were called active. Roughly 18% stayed inconclusive and do not appear here. No stated cut-off is given here; in the data, active means normalized growth mostly below about 0.91 (no sharp cut-off); inconclusive means no clear call, values can overlap the other calls; inactive means mostly above about 0.92. Some of the results follow.

Experiment: chemical genetic growth profiling, strain panel (AID 1159580);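 further: tested at 20 µM; growth read once vehicle control cultures reached saturation at 30 °C; 1 = growth at the plate median or of vehicle wells; lower values mean less growth of the strain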
Conditions: S. cerevisiae deletion strains, growth OD
[1] = locus YBR229C, strain ROT2, hits give low values
[2] = locus YCL061C, strain MRC1, hits give low values
[3] = locus YDL101C, strain DUN1, hits give low values
[4] = locus YEL061C, strain CIN8, hits give low values
[5] = locus YHR030C, strain SLT2, hits give low values
[6] = locus YJR075W, strain HOC1, hits give low values
[7] = locus YLR039C, strain RIC1, hits give low values
[8] = locus YMR307W, strain GAS1, hits give low values
[9] = locus YPL241C, strain CIN2, hits give low values

Measured: normalized growth

N#C/C(=C\N(CCS(=O)(=O)c1ccc(Cl)cc1)Cc1cccs1)S(=O)(=O)c1ccc(Cl)cc1
inactive: locus YAL013W, strain DEP1, hits give low values 0.999 | [1] 1.01 | [2] 1.02 | [3] 1 | locus YDR150W, strain NUM1, hits give low values 1.08 | [4] 0.973 | locus YGR078C, strain PAC10, hits give low values 1.01 | [5] 1.05 | locus YHR087W, strain rtc3, hits give low values 1.01 | locus YJR043C, strain POL32, hits give low values 1.03 | [6] 1.04 | locus YKL190W, strain CNB1, hits give low values 0.987 | [7] 1.06 | locus YLR058C, strain SHM2 (second series), hits give low values 1 | locus YLR085C, strain ARP6, hits give low values 0.943 | locus YLR262C, strain YPT6, hits give low values 1.06 | locus YML094W, strain GIM5, hits give low values 0.981 | locus YMR219W, strain ESC1, hits give low values 1 | locus YMR263W, strain SAP30, hits give low values 1.09 | [8] 1.08 | locus YNL153C, strain GIM3, hits give low values 1.03 | locus YNL298W, strain CLA4 (second series), hits give low values 0.947 | locus YNL322C, strain KRE1, hits give low values 0.996 | locus YNR030W, strain Alg12, hits give low values 1 | locus YPL055C, strain LGE1, hits give low values 1.13 | [9] 0.981 | locus YPR135W, strain CTF4, hits give low values 1.19

COc1c2c(cc3c1OCO3)C13C=C[C@H](OC)CC1N(C2)CC3O (stereo not given in full)
inactive: locus YAL021C, strain ccr4, hits give low values 0.966 | locus YAL026C, strain drs2, hits give low values 0.976 | locus YAL030W, strain snc1, hits give low values 0.996 | locus YBL061C, strain skt5, hits give low values 0.984 | locus YBR009C, strain hhf1, hits give low values 1 | locus YBR021W, strain FUR4, hits give low values 1.06 | locus YBR023C, strain chs3, hits give low values 0.981 | locus YBR171W, strain sec66, hits give low values 1 | [1] 1 | locus YBR231C, strain swc5, hits give low values 1 | locus YBR279W, strain paf1, hits give low values 0.963 | locus YCL011C, strain gbp2, hits give low values 0.969 | locus YCL016C, strain dcc1, hits give low values 0.955 | locus YCL029C, strain bik1, hits give low values 0.981 | [2] 0.979 | locus YCL069W, strain vba3, hits give low values 0.991 | locus YCR088W, strain abp1, hits give low values 0.991 | locus YDL005C, strain med2, hits give low values 0.976 | locus YDL035C, strain GPR1, hits give low values 1.03 | locus YDL040C, strain nat1, hits give low values 1 | locus YDL074C, strain BRE1, hits give low values 1.01 | [3] 0.985 | locus YDL185W, strain tfp1, hits give low values 0.961 | locus YDL192W, strain arf1, hits give low values 0.986 | locus YDR001C, strain nth1, hits give low values 0.988 | locus YDR069C, strain doa4, hits give low values 0.963 | locus YDR101C, strain arx1, hits give low values 1.01 | locus YDR137W, strain rgp1, hits give low values 0.953 | locus YDR159W, strain sac3, hits give low values 0.968 | locus YDR162C, strain NBP2, hits give low values 0.99 | locus YDR195W, strain ref2 0.966 | locus YDR297W, strain sur2, hits give low values 0.976 | locus YDR318W, strain mcm21, hits give low values 0.989 | locus YDR334W, strain swr1, hits give low values 0.978 | locus YDR335W, strain msn5, hits give low values 0.972 | locus YDR388W, hits give low values 0.983 | locus YDR392W, strain spt3, hits give low values 0.915 | locus YDR502C, strain sam2, hits give low values 0.988 | locus YEL003W, strain gim4, hits give low values 1 | locus YEL037C, strain rad23, hits give low values 0.983 | locus YEL061C, strain CIN8 (second series), hits give low values 0.984 | [4] 1 | locus YER015W, strain faa2, hits give low values 0.972 | locus YER016W, strain bim1, hits give low values 0.975 | locus YER110C, hits give low values 0.97 | locus YER111C, strain swi4, hits give low values 0.977 | locus YER155C, strain BEM2 (second series), hits give low values 1.05 | locus YER155C, strain BEM2, hits give low values 0.997 | locus YER167W, strain BCK2, hits give low values 0.998 | locus YFR010W, strain ubp6, hits give low values 1.02 | locus YGL078C, strain dbp3, hits give low values 0.975 | locus YGL086W, strain mad1, hits give low values 1 | locus YGL167C, strain pmr1, hits give low values 0.999 | locus YGL173C, strain kem1, hits give low values 1.01 | locus YGL227W, strain vid30, hits give low values 0.987 | locus YGL240W, strain doc1, hits give low values 1.04 | locus YGL248W, strain PDE1, hits give low values 0.999 | locus YGL253W, strain hxk2, hits give low values 0.963 | locus YGR135W, strain pre9, hits give low values 0.972 | locus YGR252W, strain gcn5, hits give low values 1.08 | locus YHR013C, strain ard1, hits give low values 0.956 | locus YHR027C, strain rpn1, hits give low values 0.989 | [5] 0.986 | locus YHR079C, strain IRE1 (second series), hits give low values 0.986 | locus YHR094C, strain hxt1, hits give low values 0.978 | locus YHR129C, strain ARP1, hits give low values 0.994 | locus YHR142W, strain chs7, hits give low values 0.951 | locus YHR200W, strain rpn10, hits give low values 0.992 | locus YIL066C, strain RNR3, hits give low values 1 | locus YIL073C, strain SPO22, hits give low values 0.94 | locus YIL125W, strain kgd1, hits give low values 0.984 | locus YIR030C, strain dcg1, hits give low values 0.97 | locus YJL092W, strain hpr5, hits give low values 0.982 | locus YJL095W, strain BCK1 (second series), hits give low values 0.972 | locus YJL095W, strain BCK1, hits give low values 0.975 | locus YJL115W, strain asf1, hits give low values 0.957 | locus YJL129C, strain trk1, hits give low values 0.95 | locus YJL134W, strain LCB3, hits give low values 0.99 | locus YJL154C, strain vps35, hits give low values 0.977 | locus YJL164C, strain tpk1, hits give low values 1.02 | locus YJL166W, strain qcr8, hits give low values 0.989 | locus YJL168C, strain set2, hits give low values 0.985 | locus YJL187C, strain SWE1 (second series), hits give low values 0.98 | locus YJL187C, strain SWE1, hits give low values 0.987 | [6] 1 | locus YKL009W, strain mrt4, hits give low values 0.992 | locus YKL068W, hits give low values 0.98 | locus YKL085W, strain MDH1 (second series), hits give low values 1 | locus YKL085W, strain MDH1, hits give low values 1 | locus YKL160W, strain elf1, hits give low values 0.95 | locus YKR001C, strain vps1, hits give low values 0.99 | locus YKR026C, strain gcn3, hits give low values 0.993 | locus YKR091W, strain srl3, hits give low values 0.978 | locus YLL001W, strain dnm1, hits give low values 0.996 | locus YLL026W, hits give low values 0.98 | locus YLL041C, strain sdh2, hits give low values 0.98 | locus YLR027C, strain aat2, hits give low values 0.996 | [7] 1 | locus YLR058C, strain SHM2, hits give low values 0.994 | locus YLR102C, strain apc9, hits give low values 0.988 | locus YLR221C, strain rsa3, hits give low values 1.04 | locus YLR258W, strain gsy2, hits give low values 0.981 | locus YLR262C, strain YPT6 (second series), hits give low values 1 | locus YLR268W, strain sec22, hits give low values 1.02 | locus YLR320W, strain mms22, hits give low values 1.02 | locus YLR342W, strain FKS1 (second series), hits give low values 1.08 | locus YLR342W, strain FKS1, hits give low values 0.988 | locus YLR357W, strain rsc2, hits give low values 0.981 | locus YLR370C, strain arc18, hits give low values 0.971 | locus YLR371W, strain rom2, hits give low values 0.957 | locus YLR384C, strain iki3, hits give low values 0.978 | locus YLR418C, strain cdc73, hits give low values 1.01 | locus YML016C, strain PPZ1, hits give low values 0.999 | locus YML032C, strain rad52, hits give low values 1 | locus YML120C, strain ndi1, hits give low values 1 | locus YML124C, strain tub3, hits give low values 0.982 | locus YMR058W, strain fet3, hits give low values 0.979 | locus YMR078C, strain ctf18, hits give low values 0.967 | locus YMR125W, strain sto1, hits give low values 0.98 | locus YMR129W, hits give low values 0.965 | locus YMR205C, strain PFK2, hits give low values 1.02 | locus YMR223W, strain ubp8, hits give low values 0.986 | locus YMR231W, strain pep5, hits give low values 0.993 | [8] 1.23 | locus YNL067W, strain RPL9B, hits give low values 0.974 | locus YNL071W, strain lat1, hits give low values 0.993 | locus YNL128W, strain TEP1, hits give low values 0.985 | locus YNL209W, strain ssb2, hits give low values 0.963 | locus YNL233W, strain BNI4, hits give low values 1.01 | locus YNL248C, strain rpa49, hits give low values 0.938 | locus YNL250W, strain rad50, hits give low values 0.983 | locus YNL271C, strain bni1, hits give low values 0.992 | locus YNL298W, strain CLA4, hits give low values 0.985 | locus YNL307C, strain MCK1, hits give low values 0.991 | locus YNL322C, strain KRE1 (second series), hits give low values 0.983 | locus YNR049C, strain mso1, hits give low values 0.954 | locus YNR052C, strain pop2, hits give low values 0.977 | locus YOL012C, strain htz1 0.827 | locus YOL147C, strain pex11, hits give low values 0.983 | locus YOR001W, strain rrp6, hits give low values 1.05 | locus YOR061W, strain CKA2, hits give low values 0.993 | locus YOR069W, strain VPS5, hits give low values 0.986 | locus YOR070C, strain gyp1, hits give low values 0.974 | locus YOR080W, strain dia2, hits give low values 0.964 | locus YOR083W, strain WHI5, hits give low values 0.928 | locus YOR106W, strain vam3, hits give low values 0.957 | locus YOR136W, strain idh2, hits give low values 0.992 | locus YOR144C, strain elg1, hits give low values 0.99 | locus YOR184W, strain ser1, hits give low values 1.04 | locus YOR265W, strain rbl2, hits give low values 0.99 | locus YOR270C, strain vph1, hits give low values 0.973 | locus YOR290C, strain snf2, hits give low values 0.956 | locus YOR316C, strain cot1, hits give low values 0.983 | locus YPL051W, strain arl3, hits give low values 0.963 | locus YPL078C, strain atp4, hits give low values 0.96 | locus YPL106C, strain sse1, hits give low values 0.984 | locus YPL240C, strain hsp82, hits give low values 0.992 | [9] 0.988 | locus YPR119W, strain clb2, hits give low values 0.981 | locus YPR141C, strain kar3, hits give low values 0.968 | locus YPR163C, strain tif3, hits give low values 0.996 | locus YPR167C, strain met16, hits give low values 0.981 | strain wtn01, hits give low values 1.01
